Screens from PubChem BioAssay.
In the library only some 10% were active in any assay of this set; here they are far more common.
Six1-Eya2 inh = inhibitors of human Six1/Eya2 interaction | Q15475+O00167 | AlphaScreen GST-Six1/His-Eya2 binding, biochemical; active compounds read low | activity change, % (concentration not given with the values) | 360,000 compounds, 0.56% hits | AID 651725; in the data active = activity change below about -65%; inconclusive = mostly about -30% to -63%; note: % is set by controls: 0 for no effect and ±100 for the full control effect
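Homogeneous AlphaScreen proximity assay pairing GST-Six1 with His-tagged Eya2 (added as 5X mix: 250 nM and 500 nM) in 50 mM Tris pH 8.0, 300 mM NaCl, 1 mM TCEP. Glutathione donor and nickel acceptor beads; 1 h, 37 °C, dark.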
CtBP-E1A inh = inhibitors of CtBP/E1A interaction; AlphaScreen GST-E1A/His-CtBP binding, 1536-well; active compounds read low; activity change, % (concentration not given with the values); 340,000 compounds, 0.49% hits; in the data active = activity change below about -65%; inconclusive = mostly about -30% to -63%; note: % is set by controls: 0 for no effect and ±100 for the full control effect
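GST-E1A and His-tagged CtBP (125 nM each as 5X stock) were preincubated with pin-transferred compound for 2 h at 37 °C in the dark, then glutathione donor and nickel acceptor beads were added for 1 h before AlphaScreen reading.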
HP1b binding inh = inhibitors of HP1-beta chromodomain binding to methylated histone tails; Potency, µM (top dose mostly 114 µM), without a hit: at the highest dose activity change, negative = inhibition, most hits filed as inhibitors; 390,000 compounds, 0.56% hits; AID 540317; AlphaScreen HP1-beta / biotin-H3K9me3 peptide binding; P83916; note: potency is the fitted concentration of half-maximal effect; nearly all actives have a fitted effect of over 70% in size
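HP1-beta protein (50 nM final) preincubated 30 min at room temperature with biotinylated H3(1-18)K9me3 peptide (50 nM) in PBS pH 7.4, 0.01% Tween-20, then compound added for 30 min. AlphaScreen streptavidin donor/nickel chelate acceptor beads (10 ug/mL final), 30 min dark, luminescence read.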
BAZ2B block = BAZ2B (human) inhibition | Q9UIF8 | AlphaScreen BAZ2B-H3K14Ac peptide displacement | Potency, µM (titrated, usually from 114 µM), for the others: at the highest dose activity change, negative = inhibition, hits mostly inhibitors | 360,000 compounds, 4.4% hits | AID 504333; note: potency is the fitted concentration of half-maximal effect; % is set by controls: 0 for no effect and ±100 for the full control effect; nearly all actives have a fitted effect of over 60% in size
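Compounds, titrated to a top concentration of 110 uM, were incubated 30 min at room temperature with preformed BAZ2B/acetyl-K14 H3 peptide complex (50 nM each). Proximity signal was measured by AlphaScreen after 20 min with beads.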
JMJD2A Tudor inh = inhibitors of human JMJD2A Tudor domain. Potency, µM (highest dose often 114 µM), for inactives: at the highest dose activity change, negative = inhibition, hits mostly inhibitors. O75164. 390,000 compounds, 4.4% hits. AID 504339. AlphaScreen JMJD2A-Tudor / H3K4me3 peptide binding; note: potency is the fitted concentration of half-maximal effect; % is set by controls: 0 for no effect and ±100 for the full control effect; nearly all actives have a fitted effect of over 50% in size
G9a block = G9a (human) methyltransferase inhibition. Q96KQ7. G9a H3K9 monomethylation, AlphaScreen, 2 h. Potency, µM (highest dose often 102 µM), inactives show at the highest dose activity, negative = inhibition, most hits filed as inhibitors. 350,000 compounds, 8.8% hits; note: potency is the fitted concentration of half-maximal effect; % is set by controls: 0 for no effect and ±100 for the full control effect; nearly all actives have a fitted effect of over 75% in size
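Enzyme 20 nM + cpd, 15 min RT; add b-H3K9 pep 500 nM / SAM 20 uM; 2 h RT; anti-H3K9me1 Ab 0.5 ug/mL + SA donor / anti-rabbit acceptor beads 20 ug/mL each, 10 min; AlphaScreen read.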
The depositor's hits bear a star; [ ] = another dose, or the depositor's remark. Unless noted, calls come from the whole dose curve; as a rule, active = well fitted inhibition curve with a large enough effect; inconclusive = small, poorly fitted or top-dose-only effect; inactive = no such curve, though single readings can be large or run the other way.

Screening COc1ccc(N2CCN(C(=O)c3ccc(COc4ccc([N+](=O)[O-])cc4)o3)CC2)cc1 returned Six1-Eya2 inh inconclusive, CtBP-E1A inh -26, HP1b binding inh inconclusive, BAZ2B block inconclusive, JMJD2A Tudor inh inconclusive and G9a block 22µM*.
Screening O=C(COC(=O)c1cccc(C(=O)OCC(=O)NC2CCCCC2)n1)NC1CCCCC1 returned Six1-Eya2 inh 22, CtBP-E1A inh 0, HP1b binding inh 29%, BAZ2B block 12%, JMJD2A Tudor inh inconclusive and G9a block 50µM*.
`CCOC(=O)C(C(=O)Nc1ccccn1)C1CCCCC1` (centres undefined) gave Six1-Eya2 inh 3, CtBP-E1A inh 9, HP1b binding inh 21%, BAZ2B block 1%, JMJD2A Tudor inh 89µM* and G9a block 50µM*.
`O=S(=O)(/C=C/c1ccccc1)N1CCOCC1` gave Six1-Eya2 inh 2, CtBP-E1A inh 10, HP1b binding inh 34%, BAZ2B block -2%, JMJD2A Tudor inh 4% and G9a block 89µM*.
Screening CC(C)(C)Nc1nc(-c2ccc3c(c2)CCN3C(=O)C2CC2)cs1 returned Six1-Eya2 inh -7, CtBP-E1A inh -13, HP1b binding inh inconclusive, BAZ2B block inconclusive, JMJD2A Tudor inh inconclusive and G9a block 40µM*.
COc1ccc(Nc2nn(-c3ccc(OC(F)(F)F)cc3)nc2C(C)=O)cc1 was read as HP1b binding inh 53%, BAZ2B block -14%, JMJD2A Tudor inh -9% and G9a block 23%[59 µM].
Screening COc1ccc(/C=N/NC(=O)c2[nH]c3ccc(Cl)cc3c2-c2ccccc2)c(C(=O)O)c1OC returned Six1-Eya2 inh -72*, CtBP-E1A inh inconclusive, HP1b binding inh 0%, BAZ2B block -26%, JMJD2A Tudor inh inconclusive and G9a block -21%.
Screening COc1ccccc1/C=C/C=N/n1c(-c2cc(-c3ccccc3)n[nH]2)n[nH]c1=S returned Six1-Eya2 inh -29, CtBP-E1A inh 0, HP1b binding inh 14%, BAZ2B block -16%, JMJD2A Tudor inh inconclusive and G9a block inconclusive.
O=C(O)c1cc(-c2ccccc2)n(-c2ccc(Cl)cc2Cl)n1 was read as Six1-Eya2 inh 4, CtBP-E1A inh 4, HP1b binding inh 26%, BAZ2B block -1%, JMJD2A Tudor inh -6% and G9a block 11%.
CCCC(=O)NC(c1cccc([N+](=O)[O-])c1)c1ccc2cccnc2c1O (centres undefined) was read as Six1-Eya2 inh -91* and CtBP-E1A inh inconclusive.
For CCn1cnc2cc(NCc3ccncc3)ccc21 the results were Six1-Eya2 inh -1, CtBP-E1A inh 6, HP1b binding inh 28%, BAZ2B block -6%, JMJD2A Tudor inh -13% and G9a block inconclusive.
Screening N#CN1CCC(NS(=O)(=O)c2ccc(F)cc2)CC1 returned JMJD2A Tudor inh -9%.
For COc1ccc(NC(=O)CNCCC2=CCCCC2)cc1 the results were Six1-Eya2 inh 0, CtBP-E1A inh 4, HP1b binding inh 1%, BAZ2B block 7%, JMJD2A Tudor inh -16% and G9a block -5%[12.7 µM].
`COc1ccc(Nc2nc(-c3cccs3)nc3ccccc23)cc1S(=O)(=O)N1CCOCC1` gave Six1-Eya2 inh inconclusive, CtBP-E1A inh -67*, HP1b binding inh 34% and JMJD2A Tudor inh -15%[11.4 µM].
For CC1CC(C)CN(Cc2nc(N)nc(Nc3ccccc3)n2)C1 (centres undefined) the results were Six1-Eya2 inh -5, CtBP-E1A inh -4, HP1b binding inh 22%, BAZ2B block inconclusive and JMJD2A Tudor inh inconclusive.
For CCSc1ncc(Cl)c(C(=O)N2CCN(c3ccc(OC)cc3)CC2)n1 the results were HP1b binding inh -18%, BAZ2B block inconclusive, JMJD2A Tudor inh inconclusive and G9a block 14µM*.
Screening O=C(NCc1ccco1)c1c2c(nc3ccccc13)CCC2 returned Six1-Eya2 inh inconclusive, CtBP-E1A inh 0, HP1b binding inh inconclusive, BAZ2B block 50µM*, JMJD2A Tudor inh inconclusive and G9a block 40µM*.
`Clc1ccc(OCc2nc(-c3ccccn3)n[nH]2)cc1` gave Six1-Eya2 inh -92*, CtBP-E1A inh -94*, HP1b binding inh 53%, BAZ2B block 22µM*, JMJD2A Tudor inh 20µM* and G9a block 85%[59 µM].
For Oc1cccc(Nc2ncnc3c2oc2ccccc23)c1 the results were Six1-Eya2 inh -6, CtBP-E1A inh -9, HP1b binding inh 22%, BAZ2B block inconclusive, JMJD2A Tudor inh -27% and G9a block 50µM*.
For COc1ccc(OC)c(NC(=O)CSc2n[nH]c(-c3ccccc3Cl)n2)c1 the results were HP1b binding inh 16%[57 µM], BAZ2B block -13%, JMJD2A Tudor inh -29% and G9a block -20%[59 µM].
COc1ccc(CNC(=O)CCS(=O)(=O)c2ccc3c(c2)CCN3C(C)=O)cc1 was read as Six1-Eya2 inh -92*, CtBP-E1A inh 7, HP1b binding inh -7%, BAZ2B block -8%, JMJD2A Tudor inh -30% and G9a block 19%.
Screening CCN(CCO)Cc1csc2cc(C)ccc12 returned Six1-Eya2 inh 2, CtBP-E1A inh 7, HP1b binding inh 45%, BAZ2B block 0%, JMJD2A Tudor inh 5% and G9a block inconclusive.
Screening O=C1CSC2(CCN(CCCN3c4ccccc4Sc4ccc(Cl)cc43)CC2)N1 returned G9a block 18µM*.
`COc1ccccc1C1C(C(=O)c2ccc(C)o2)=C(O)C(=O)N1c1cc(C)on1` (centres undefined) gave Six1-Eya2 inh 3, CtBP-E1A inh 6, HP1b binding inh 22%, BAZ2B block inconclusive, JMJD2A Tudor inh -10% and G9a block 89µM*.
CC1=C(C(=O)OCc2ccc(C)cc2)C(c2ccccc2C(F)(F)F)CC(=O)N1 (centres undefined) was read as HP1b binding inh 19%, BAZ2B block -5%, JMJD2A Tudor inh -5% and G9a block -38%[59 µM].
`CCOc1ccc(NC(=O)CNS(=O)(=O)c2ccc(Br)s2)cc1` gave HP1b binding inh 21%, BAZ2B block 4%, JMJD2A Tudor inh -8% and G9a block -6%[59 µM].
Screening Cc1ccc(NS(=O)(=O)c2ccc(NC(=O)c3cccs3)cc2)cc1 returned Six1-Eya2 inh -7, CtBP-E1A inh 0, HP1b binding inh 53%, BAZ2B block 0%, JMJD2A Tudor inh 9% and G9a block 15%.
